Bioassay records deposited in PubChem BioAssay by National Center for Advancing Translational Sciences (NCATS).
L3MBTL1 block: blocks human L3MBTL1; Potency, µM (highest dose often 57.1 µM), without a hit: at the highest dose activity, negative = inhibition, hits mostly inhibitors; AID 485360; Q9Y468; AlphaScreen L3MBTL1–H3K9me1 peptide binding; 0.66% of 230,000 active; further: on the % scale 0 is the no-effect control and ±100 the full control effect; nearly all actives have a fitted effect of over 60% in size
Target sequence (Q9Y468 whole entry, looked up): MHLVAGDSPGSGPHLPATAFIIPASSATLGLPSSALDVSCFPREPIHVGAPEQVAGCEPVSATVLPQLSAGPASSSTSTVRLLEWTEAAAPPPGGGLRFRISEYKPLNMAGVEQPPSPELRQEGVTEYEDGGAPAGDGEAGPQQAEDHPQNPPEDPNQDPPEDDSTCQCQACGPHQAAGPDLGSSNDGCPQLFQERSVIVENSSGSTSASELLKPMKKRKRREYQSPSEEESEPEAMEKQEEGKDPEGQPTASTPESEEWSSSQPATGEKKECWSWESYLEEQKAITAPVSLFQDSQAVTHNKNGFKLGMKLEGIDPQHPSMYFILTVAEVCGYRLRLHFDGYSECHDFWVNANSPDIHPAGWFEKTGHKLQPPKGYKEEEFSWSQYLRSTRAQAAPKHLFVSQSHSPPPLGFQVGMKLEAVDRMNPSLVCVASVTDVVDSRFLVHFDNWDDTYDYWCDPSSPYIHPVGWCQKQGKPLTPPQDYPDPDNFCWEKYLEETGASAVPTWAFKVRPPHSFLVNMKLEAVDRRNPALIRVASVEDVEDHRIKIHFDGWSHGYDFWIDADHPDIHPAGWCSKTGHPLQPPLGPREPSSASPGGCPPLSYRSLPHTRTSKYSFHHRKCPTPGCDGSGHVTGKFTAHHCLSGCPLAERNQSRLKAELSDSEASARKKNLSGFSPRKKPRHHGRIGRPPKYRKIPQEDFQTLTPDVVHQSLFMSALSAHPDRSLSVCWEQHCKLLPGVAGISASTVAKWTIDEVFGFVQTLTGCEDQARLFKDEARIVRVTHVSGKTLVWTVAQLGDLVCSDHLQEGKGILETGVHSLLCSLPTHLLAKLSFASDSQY
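First, the protein-peptide complex forms for 30 min at room temperature (L3MBTL1 50 nM, biotinylated H3K9me1 peptide 75 nM). Next, compounds are pin-transferred and incubated 30 min. Finally, AlphaScreen beads are added and read after 30 min.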
JMJD2A Tudor: blocks the human JMJD2A Tudor domain. O75164. AlphaScreen JMJD2A-Tudor / H3K4me3 peptide binding. Potency, µM (series often up to 114 µM), without a hit: top-dose activity change, negative = inhibition, most hits filed as inhibitors. 4.4% of 390,000 active; further: on the % scale 0 is the no-effect control and ±100 the full control effect; nearly all actives have a fitted effect of over 50% in size
G9a block: G9a (human) methyltransferase inhibition | Q96KQ7 | G9a H3K9 monomethylation, AlphaScreen, 2 h | Potency, µM (doses to about 102 µM), inactives show top-dose activity, negative = inhibition, actives largely listed as inhibitors | 8.8% of 350,000 active | AID 504332; further: on the % scale 0 is the no-effect control and ±100 the full control effect; nearly all actives have a fitted effect of over 75% in size
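Step 1: enzyme (final 20 nM) with compound, 15 min RT. Step 2: substrate peptide 500 nM and SAM 20 uM, 2 h RT. Step 3: anti-H3K9me1 antibody and AlphaScreen beads, 10 min, then plate read.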
BAZ2B block: blocks human BAZ2B | Potency, µM (doses to about 114 µM), without a hit: top-dose activity change, negative = inhibition, actives largely listed as inhibitors | Q9UIF8 | 4.4% of 360,000 active | AlphaScreen BAZ2B-H3K14Ac peptide displacement; further: on the % scale 0 is the no-effect control and ±100 the full control effect; nearly all actives have a fitted effect of over 60% in size
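AlphaScreen displacement of biotin-H3(5-23)K14Ac peptide (50 nM final) from BAZ2B (50 nM final) in PBS pH 7.4, 0.01% Tween-20; complex preformed 30 min RT, then compounds (top 110 uM) 30 min RT, beads 20 min dark.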
HP1b binding inh: HP1-beta chromodomain-methylated histone interaction inhibition | AlphaScreen HP1-beta / biotin-H3K9me3 peptide binding | Potency, µM (doses to about 114 µM), for the others: at the highest dose activity change, negative = inhibition, usual class: inhibitors | 0.56% of 390,000 active; further: nearly all actives have a fitted effect of over 70% in size
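Compound inhibition of the preformed complex between 50 nM HP1-beta and 50 nM biotinylated H3K9me3 peptide was read by AlphaScreen. Buffer was PBS pH 7.4 with 0.01% Tween-20. Incubations ran 30 min at room temperature, with 10 ug/mL donor/acceptor beads.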
* = called active by the depositor; ? = inconclusive; . = no result shown; [ ] = remark or other dose. Shown are actives, neighbours in structure and some others; about 11% of the full set was active somewhere. The call rests on the fitted dose curve; in most records, active means well fitted inhibition curve with a large enough effect; inconclusive means small, poorly fitted or top-dose-only effect; inactive means no such curve, though single readings can be large or run the other way. Potency means the concentration at half of the fitted maximal effect.

SMILES	L3MBTL1 block	JMJD2A Tudor	G9a block	BAZ2B block	HP1b binding inh
N=c1n(CC(=O)c2ccc([N+](=O)[O-])cc2)c2ccccc2n1Cc1ccc(Cl)cc1	13%	-29%	?	-30%	3%
COCCCNC(=O)Cn1cc(C(C)=O)c2ccccc21	8%	-11%	-4%	6%	12%
COc1ccc(N2CCN(CCCNC(=O)c3cc4sccc4n3C)CC2)cc1	?	32µM*	14µM*	40µM*	-52%
CC(=O)Nc1ccc(SCCN2CCN(CCc3ccccc3)CCC2=O)cc1	.	?	.	.	13%
COc1ccc(Cn2ncc3c4sc(C)cc4n(C)c3c2=O)cc1F	.	-3%	.	.	.
O=C(O)C(Cc1ccccc1)N1C(=O)/C(=C/C=C/c2ccco2)SC1=S (centres undefined)	1.3µM*	10µM*	.	8.9µM*	10µM*
COc1ccc(C(=O)Nc2cccc(/C=C(\CCC(=O)O)c3nc4ccccc4s3)c2)cc1	.	-29%[11.4 µM]	-3%[12.7 µM]	79µM*	32µM*
CCN(CCNCC(O)COCc1ccc(Cl)cc1)c1cccc(C)c1 (centres undefined)	-20%	0.89µM*	7.9µM*	20µM*	40µM*
Cc1cc(C)c2c(=O)n(CC(=O)NC3CCCC3)sc2n1	-1%	2.2µM*	0.5µM*	79µM*	8.9µM*
CCCc1c(O)nc(SCCN(CC)CC)n(C(=O)c2ccccc2)c1=O	2%	-30%	79µM*	-32%	20%
O=[N+]([O-])c1cc(Cl)cc(/C=N/NC(=S)Nc2ccc(S(=O)(=O)N3CCOCC3)cc2)c1O	3.5µM*	-35%[11.4 µM]	16µM*	2.8µM*	22µM*
O=C(OCc1ccccc1)N1CCC2CC1c1cc(N3CCCCC3)ccc12 (centres undefined)	.	28µM*	.	.	?
CC(=O)N1CCN(c2ccc(NCc3cccs3)cc2)CC1	-1%[11.4 µM]	-20%[11.4 µM]	6.3µM*	?	-32%
Cc1ccc([C@H]2C(C(=O)O)=CC[C@@H](c3ccc(C)cc3)N2S(=O)(=O)c2ccc(C)cc2)cc1	1%	-31%	.	.	8%
NC(=S)N/N=C/c1ccc(OC(=O)c2cccnc2)cc1	.	8%	1%[59 µM]	-11%	62%
CN(C)CC/C=C1\c2ccccc2Sc2cc(F)c(Cl)cc21	.	?	.	.	-18%
CC(=O)Nc1ccc(N=C(C2=C(O)c3ccccc3C2=O)c2ccccc2)cc1	-22%	56µM*	40µM*	40µM*	?
CCN(CC)c1ccc(S(=O)(=O)N2CCOCC2)cc1NC(=O)CSc1ccccc1	-9%	-10%	-30%	5%	7%
COc1cccc(-n2c(SCC(=O)Nc3cc(C)on3)nc3c([nH]c4ccccc43)c2=O)c1	3%	-17%	40µM*	-21%	37%
Cc1cc(C)nc(SCC(=O)c2ccc(O)cc2O)n1	.	-12%	40µM*	-5%	63%
Cc1ccc(Nc2nc(N)nc(CN3CCN(Cc4ccc5c(c4)OCO5)CC3)n2)cc1	-8%	?	12%[12.7 µM]	56µM*	-9%
C=CCNC(=O)c1ccccc1NC(=O)c1ccccc1N(C)S(C)(=O)=O	3%	-10%	50µM*	-34%	19%
COc1ccc(C2c3[nH]c4ccccc4c3CCN2C(=O)c2cn3ccccc3n2)c(F)c1 (centres undefined)	-27%	?	.	22µM*	-5%
Cc1cc(Br)ccc1NC(=O)CN(C)C(=O)c1cc([N+](=O)[O-])ccc1N1CCOCC1	-5%	-21%	3.5µM*	5%	5%
Cc1ccc(Cl)cc1Nc1nc(-c2sc(NC(=O)C(C)(C)C)nc2C)cs1	0%	?	?	56µM*	13%
SMILES	L3MBTL1 block	JMJD2A Tudor	G9a block	BAZ2B block	HP1b binding inh
O=C(NNC(=O)C12CC3CC(CC(C3)C1)C2)c1ccccn1	9%	-6%	.	6%	19%
CC(C)NC(=O)NC(=O)CN1c2cccc3cccc(c23)S1(=O)=O	.	2%	32µM*	-2%	43%
COc1ccccc1NC(=O)CSc1nnc(-c2ccccn2)n1Cc1ccco1	-9%	56µM*	?	?	-15%
O=C(c1ccco1)N1CCN(C(=O)c2cc(-c3ccccn3)nc3ccccc23)CC1	-1%	3%	?	.	33%
CNC(=S)Nc1ccc(N2CCCC2)c(S(=O)(=O)Nc2ccc(OC)cc2)c1	-7%	?	.	.	-19%
c1ccc(CN2CCN(c3ncccn3)CC2)cc1	10%	4.5µM*	25µM*	?	-31%
CCC1(c2ccccc2)NC(=O)N(CC(=O)Nc2ccc(Cl)c(S(=O)(=O)N3CCCCC3)c2)C1=O (centres undefined)	-1%	-26%	-4%[12.7 µM]	-6%	-2%
COc1c(N2CCN(C(=S)NC3CC4CCC3C4)C(C)C2)c(F)cc2c(=O)c(C(=O)O)cn(C3CC3)c12 (centres undefined)	6%	-15%	5%	?	47%
COc1ccccc1N1CCN(CCOc2c(OC)cccc2OC)CC1	.	-2%[57.1 µM]	40µM*	-12%	13%
Cc1ccccc1-n1c(SCC(=O)c2ccccc2)nnc1-c1ccc(F)cc1	.	-18%	19%[59 µM]	?	41%
O=C(Cc1cccs1)N1CCN(c2ccc([N+](=O)[O-])cc2)CC1	.	-28%	?	56µM*	5%
COc1ccc(OCC(=O)N2CCc3c([nH]c4ccccc34)C2c2ccccn2)cc1 (centres undefined)	-22%	56µM*	?	?	-13%
CC(C)CN(C[C@@H](O)[C@H](Cc1ccccc1)NC(=O)O[C@H]1CO[C@H]2OCC[C@H]21)S(=O)(=O)c1ccc(N)cc1	.	.	8%[12.7 µM]	.	.
COc1ccc(-c2nc3ccccc3[nH]2)cc1	.	-4%	9%	9%	29%
O=C(NC1CC1)C1=NOC(CNc2ncc(C(F)(F)F)cc2Cl)C1 (centres undefined)	.	-13%	2%	4%	26%
O=C(COC(=O)Cc1ccc(S(=O)(=O)N2CCOCC2)s1)NCCc1ccccc1	.	-27%	?	50µM*	4%
